This passage reports outcome and activity change, negative = cytotoxicity results from PubChem BioAssay (Tox21).

Results filed as inconclusive are left out. Calls of active or inactive are those of the source. The call rests on the fitted dose curve; in most records, active means well fitted cell-killing curve with a large enough effect in the repeat runs; inconclusive means weak or mixed curves, or effect the other way; inactive means flat fitted curve, though single readings scatter.
On the % scale 0 is the no-effect control and ±100 the full control effect.

The nature of this experiment: qHTS assay to identify small molecule antagonists of the retinoid acid receptor (RAR) signaling pathway - cell viability counter screen (AID 1159551). Further: nearly all actives have a fitted effect of over 35% in size. As to conditions: C3RL4 cells viability, ATP luminescence (CellTiter-Glo), 6 h; series mostly up to 92.4 µM. The source says:
U.S. Tox21 Program National Center for Advancing Translational Sciences [NCATS] NIH Chemical Genomics Center [NCGC] U.S. Environmental Protection Agency [EPA] National Institutes of Environmental Health Sciences [NIEHS] National Toxicology Program [NTP] U.S. Food and Drug Administration [FDA] Tox21 Assay Overview: All-trans Retinoic acid (atRA) is the potent natural metabolite of retinol and plays an important role in normal embryonic development and maintenance of cellular phenotype in adult animals. atRA is the activating ligand for the retinoic acid receptors (RARs) which form heterodimers with retinoid X receptors (RXRs) on the retinoic acid response element (RARE). Through activation of the RAR/RXRs nuclear receptors, atRA regulates the transcription of a large number of protein-coding genes and regulatory RNAs. Intracellular levels of atRA are controlled by the retinol signaling pathway (RSP) that regulates the biosynthesis and catabolism of atRA to maintain physiological levels. Chemicals that interfere with the RSP can cause abnormal intracellular levels of atRA and therefore are potential developmental toxicants. To assess compounds for the potential adverse effect on embryonic development through interfering with retinol signaling, a cell-based RARE luciferase reporter gene assay was used. C3RL4 cell line (OARSA/CFSAN/FDA, Laurel, MD) was used to screen Tox21 10K compound library for identifying inhibitors of the RSP. Also cytotoxicity was assessed by determining the viability of cells based on the quantitation of ATP.
Tox21 Assay Protocol Summary: C3RL4 cells were seeded at 1,000/well in 4 uL of assay medium into white solid 1,536-well tissue culture plates (Greiner Bio-One North America Inc. Monroe, NC) using a Multidrop Combi (Thermo Scientific, Waltham, MA) dispenser. After incubation at 37 C and 5% CO2 for an overnight, 23 nL of compounds dissolved in DMSO, positive control or DMSO only were transferred by a Pintool station (Kalypsys, San Diego, CA). One ul of 1 uM (final concentration) of Retinol was added right after the compound addition by using a Flying Reagent Dispenser (FRD) (Aurora Discovery, San Diego, CA). After 6 hr incubation at 37 C and 5% CO2, 5 uL of CellTiter-Glo reagent (Promega Corporation, Madison, WI) was added to each assay plate using an FRD. Luminescence was quantified on a ViewLux plate reader (PerkinElmer, Waltham, MA) after 30 min incubation at room temperature.
On to `C=C(C)C(=O)OCCNC(C)(C)C`, for which the result was inactive.

Turning to `CC/C=C\CC1=C(C)CCC1=O`, the result was inactive.

Consider `Nc1ccc([N+](=O)[O-])c(N)c1`, for which the molecule was called inactive.

In the case of `Cc1ccc2c(c1)OCC(=O)CO2`, the result was inactive.

`CN(C)c1ccc(C=O)cc1`: the molecule was classed as inactive.

Consider `O=C(O)C(=O)Cc1ccccc1`, for which the result was inactive.

Regarding `CO[C@@H]1[C@@H](OC(N)=O)[C@@H](O)[C@H](Oc2ccc3c(O)c(NC(=O)c4ccc(O)c(CC=C(C)C)c4)c(=O)oc3c2C)OC1(C)C`, the molecule was classed as inactive.

Turning to `COCCOCCOCCOCCOCCO`, the call was inactive.

Take `CC(C)=CCOC(=O)c1ccccc1`: the outcome was inactive.

For the molecule `O=C(CCN1CCN(CCO)CC1)N1c2ccccc2Sc2ccc(C(F)(F)F)cc21`, the outcome was inactive.

`O=C(O)c1ccc(Cl)cc1Cl`: the result was inactive.

Consider `OCCCCC(O)CO` (stereo not given), for which the call was inactive.

With `Cc1ccc(C=O)cc1C`, the result was inactive.

Consider `CCOC(=O)c1ncn2c1CN(C)C(=O)c1cc(F)ccc1-2`, for which the outcome was inactive.

For `COc1cc(N)ccc1C`, the molecule was called inactive.

With `Cc1ccc2ccc(Cl)cc2n1`, the result was inactive.

As for `Cc1cc2cc3c(C)cc(=O)oc3c(C)c2o1`, the molecule was called inactive.

As to `Cc1ccsc1/C=C/C1=NCCCN1C`, the molecule was classed as inactive.

As to `CC(=O)OC(C)OC(=O)C(C)c1ccc(-c2ccccc2)c(F)c1` (stereo not given), the call was inactive.

Take `COc1ccc(-c2cc(=O)c3c(O)cc(O[C@@H]4O[C@H](CO[C@@H]5O[C@@H](C)[C@H](O)[C@@H](O)[C@H]5O)[C@@H](O)[C@H](O)[C@H]4O)cc3o2)cc1O`: the call was inactive.

Take `CN1CCN(CC(=O)N2c3ccccc3C(=O)Nc3cccnc32)CC1`: the activity change, negative = cytotoxicity was 0.488% [at 8.39 µM] (inactive).

Regarding `CC(=O)Nc1cccc(C)c1`, the molecule was called inactive.

As to `O=C(NCCN1CCOCC1)c1ccc(Cl)cc1`, the result was inactive.

In the case of `CC(C)CC(=O)O`, the molecule was classed as inactive.

Take `CC(=O)Nc1ccc(S(=O)(=O)Cl)cc1`: the molecule was classed as inactive.

In the case of `CCCCN`, the result was inactive.

Take `C[Si](C)=O`: the activity change, negative = cytotoxicity is 3.8% [at 8.39 µM] (inactive).

Consider `O=C(OCc1ccccc1)C(=O)OCc1ccccc1`, for which the molecule was classed as inactive.

As for `CCOC(=O)/C=C/c1ccccc1`, the result was inactive.

On to `c1ccc2nccnc2c1`, for which the outcome was inactive.

Consider `O=P(O)(O)OP(=O)(O)O`, for which the molecule was classed as inactive.

As for `CN(CCOc1ccc(NS(C)(=O)=O)cc1)CCc1ccc(NS(C)(=O)=O)cc1`, the molecule was called inactive.

Turning to `CCOC(=O)c1ccc(OC(=O)CCCCCN=C(N)N)cc1`, the call was inactive.

Take `CNC(=O)[C@H]1O[C@@H](n2cnc3c(NCc4cc(Cl)ccc4OCc4cc(C)no4)ncnc32)[C@H](O)[C@@H]1N`: the outcome was inactive.

In the case of `CNS(=O)(=O)CCc1ccc2[nH]cc(C3CCN(C)CC3)c2c1`, the molecule was classed as inactive.

`CC1=CCC(C(C)C)=CC1`: the outcome was inactive.

On to `COc1ccc(OC)c(Cl)c1`, for which the outcome was inactive.

Consider `Cc1cccc(C)c1NC(=O)c1ccccc1C(=O)O`, for which the molecule was called inactive.

Take `CC(C)(C)NC(N)=O`: the outcome was inactive.

Turning to `OC[C@H](Cc1cccc(O)c1)[C@H](CO)Cc1cccc(O)c1`, the call was inactive.
